# Measured values published in PubChem BioAssay (Tox21).
# Values without a mark were called inactive. Results filed as inconclusive are left out. A call without a number means that no potency is given here. Calls of active or inactive are those of the source. Unless noted, calls follow the shape of the dose curve; as a rule, active = well fitted curve in the direction sought with a large enough effect in the repeat runs; inconclusive = weak or mixed curves; inactive = no such curve, though single readings can be large; an effect the other way counts as inactive or inconclusive.
# Key:
# [1] = qHTS assay for small molecule agonists of the p53 signaling pathway (AID 651631; calls by dose curve; also: nearly all actives have a fitted effect of over 15% in size)
# Summary of the method: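 Quantitative high-throughput format: 4,000 p53RE-bla HCT-116 cells/well, 5 h pre-incubation, 16 h compound exposure at 37 °C, 2 h room-temperature substrate step, fluorescence intensity measured.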
# [2] = qHTS assay for small molecules that induce genotoxicity in human embryonic kidney cells expressing luciferase-tagged ATAD5 (AID 651632); also: nearly all actives have a fitted effect of over 15% in size; also: potency is read from the fitted curve at half-maximal effect
# Summary of the method: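 Luminescence read-out: after 16 hr compound exposure at 37C, ATAD5-luciferase HEK293T cells received Amplite, 30 min RT, then CCD imaging. A rise in signal marks genotoxic stress.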
# [3] = qHTS assay for small molecule agonists of the p53 signaling pathway - cell viability (AID 651633; calls by dose curve;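 also: p53RE-bla HCT reporter cells with a stable beta-lactamase p53 reporter; series mostly up to about 83 µM; nearly all actives have a fitted effect of over 30% in size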)
# Summary of the method: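 Viability counter-read: CellTiter-Glo luminescence (30 min, room temperature) in the same p53RE-bla plates. These plates had been exposed to compounds for 16 h at 37 C.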
# [4] = qHTS assay for small molecules that induce genotoxicity in human embryonic kidney cells expressing luciferase-tagged ATAD5 - cell viability (AID 651634; calls by dose curve; also: nearly all actives have a fitted effect of over 25% in size)
# Summary of the method: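 HEK293T ATAD5-luc cells, 2,000/well; compound 15.5 hr, 37C/5% CO2; CellTiter-Fluor 30 min, 37C; fluorescence read.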
# [5] = qHTS assay for small molecule disruptors of the mitochondrial membrane potential - cell viability (AID 720634; calls by dose curve;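 also: human HepG2 liver cancer cells; series mostly up to about 83 µM; nearly all actives have a fitted effect of over 20% in size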)
# Summary of the method: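 Luminescence from CellTiter-Glo (ATP content) gave viability in HepG2 cells, read in the same wells as the MMP dye assay after 1 hr compound exposure at 37 C.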
# [6] = qHTS assay to test for compound auto fluorescence at 590 nm (red) in HepG2 cells (AID 720674)
# Summary of the method: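 1 hr compound incubation on HepG2 cells, 37 C, 5% CO2; plate read ex 540 nm / em 590 nm; intensities reported as Rose Bengal sodium equivalents.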
# [7] = qHTS assay to test for compound auto fluorescence at 460 nm (blue) in HEK293 cells (AID 720678)
# Summary of the method: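 Auto fluorescence in the blue band was quantified as triamterene equivalency. HEK293 cells were seeded at 2,000/well, dosed after a 4-5 hr attachment, and kept overnight at 37C before the 405/460 nm reading.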
# [8] = qHTS assay to test for compound auto fluorescence at 590 nm (red) in HEK293 cells (AID 720679)
# Summary of the method: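 Autofluorescence equivalency to Rose Bengal sodium, 540/590nm, in HEK293 cells exposed overnight to 23 nL compound per well.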
# [9] = qHTS assay to test for compound auto fluorescence at 535 nm (green) in HEK293 cells (AID 720680)
# [10] = qHTS assay to test for compound auto fluorescence at 460 nm (blue) in HEK293 cell free culture (AID 720681)
# Summary of the method: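 Blue fluorescence (Ex 405/Em 460 nm, triamterene-equivalent) was read immediately after pin transfer of compound or DMSO into medium (DMEM, 10% FBS) without cells.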
# [11] = qHTS assay to test for compound auto fluorescence at 535 nm (green) in HEK293 cell free culture (AID 720682)
# Summary of the method: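 Measurement is a direct plate read of green fluorescence (485 nm in, 535 nm out) after compound addition to serum-supplemented DMEM lacking cells, with fluorescein used to express intensities.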
# [12] = qHTS assay to test for compound auto fluorescence at 590 nm (red) in HEK293 cell free culture (AID 720683)
# Summary of the method: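 Red-channel autofluorescence of compounds in culture medium (DMEM, 10% FBS), no cells, measured at 540/590 nm. Rose Bengal sodium is the reference fluorophore for equivalence.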
# [13] = qHTS assay to test for compound auto fluorescence at 590 nm (red) in HepG2 cell free culture (AID 720684)
# Summary of the method: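 No cells present: MEM + 10% FBS only. Compound pinned in, red label read (540/590 nm). Activity = fluorescence equivalent to Rose Bengal sodium.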
# [14] = qHTS assay to test for compound auto fluorescence at 460 nm (blue) in HepG2 cell free culture (AID 720685)
# Summary of the method: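 Cell-free plates of MEM plus 10% FBS received 23 nL compound or DMSO vehicle; blue-channel (405/460 nm) intensity scored against triamterene as reference fluorophore.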
# [15] = qHTS assay to test for compound auto fluorescence at 535 nm (green) in HepG2 cell free culture (AID 720686)
# [16] = qHTS assay to test for compound auto fluorescence at 460 nm (blue) in HepG2 cells (AID 720687)
# Summary of the method: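 Blue-channel autofluorescence (Ex/Em 405/460 nm, triamterene-equivalent) was measured after 1 hr compound exposure at 37 C, 5% CO2. Cells were HepG2, plated overnight at 37 C in MEM plus 10% FBS.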
# [17] = target: Glucocorticoid receptor (Homo sapiens) (UniProt P04150); experiment: qHTS assay to identify small molecule agonists of the glucocorticoid receptor (GR) signaling pathway (AID 720691; active = well fitted activation curve with a large enough effect in the signal ratio in the repeat runs, not every such curve was filed as active; the % refers to the signal ratio)
# Summary of the method: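 HeLa GR-bla reporter line; cells pre-incubated 4 h, compound in DMSO 18 h at 37 C; LiveBLAzer B/G FRET substrate 2 h RT; fluorescence intensity read-out.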
# [18] = target: Glucocorticoid receptor (Homo sapiens) (UniProt P04150); experiment: qHTS assay to identify small molecule antagonists of the glucocorticoid receptor (GR) signaling pathway (AID 720692; active = well fitted inhibition curve with a large enough effect in the signal ratio in the repeat runs, not every such curve was filed as active; the % refers to the signal ratio)
# Summary of the method: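 Read-out: beta-lactamase FRET substrate fluorescence, 2 h at room temperature, in HeLa cells stably carrying a GRE-driven bla reporter. Compounds were co-incubated with 5 nM dexamethasone agonist (final) for 18 h at 37 C.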
# [19] = qHTS assay to test for compound auto fluorescence at 535 nm (green) in HepG2 cells (AID 720675)
# [20] = qHTS assay for small molecule disruptors of the mitochondrial membrane potential (AID 720635); also: potency is read from the fitted curve at half-maximal effect
# Summary of the method: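 Mitochondrial membrane potential tracked with Mito-MPS dye, red aggregates (ex 540/em 590 nm) against green monomers (ex 490/em 535 nm). Compound treatment 1 hr at 37C, dye 30 min in HepG2.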
# Glucocorticoid receptor (Homo sapiens), sequence (P04150 whole entry, looked up): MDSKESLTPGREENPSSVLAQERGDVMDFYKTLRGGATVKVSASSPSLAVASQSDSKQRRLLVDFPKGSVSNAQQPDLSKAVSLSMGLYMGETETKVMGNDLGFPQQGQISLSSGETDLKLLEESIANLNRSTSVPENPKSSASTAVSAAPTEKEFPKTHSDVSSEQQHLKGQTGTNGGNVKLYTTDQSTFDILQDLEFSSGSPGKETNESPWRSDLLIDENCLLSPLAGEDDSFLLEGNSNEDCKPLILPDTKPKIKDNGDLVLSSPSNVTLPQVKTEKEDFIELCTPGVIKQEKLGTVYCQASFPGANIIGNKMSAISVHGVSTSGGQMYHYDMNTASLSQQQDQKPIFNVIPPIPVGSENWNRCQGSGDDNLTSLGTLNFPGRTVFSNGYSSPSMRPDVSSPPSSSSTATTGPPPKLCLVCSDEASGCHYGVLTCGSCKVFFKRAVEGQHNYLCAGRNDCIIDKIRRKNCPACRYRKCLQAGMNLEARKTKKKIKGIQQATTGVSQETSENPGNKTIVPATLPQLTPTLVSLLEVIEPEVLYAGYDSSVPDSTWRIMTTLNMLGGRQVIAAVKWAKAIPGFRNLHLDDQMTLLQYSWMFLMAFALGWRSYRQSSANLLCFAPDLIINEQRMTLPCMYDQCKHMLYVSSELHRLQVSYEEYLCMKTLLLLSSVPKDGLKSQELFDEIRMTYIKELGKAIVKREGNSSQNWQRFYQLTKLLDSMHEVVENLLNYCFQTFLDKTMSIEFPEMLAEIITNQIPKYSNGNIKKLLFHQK
compound,measurement,setting,value
CCCCN(CCO)CCO,Potency,[1],inactive
same,Potency,[2],inactive
same,Potency,[3],inactive
same,Potency,[4],inactive
same,Potency,[5],inactive
same,outcome,[6],inactive
same,Potency,[7],inactive
same,outcome,[8],inactive
same,outcome,[9],inactive
same,Potency,[10],inactive
same,outcome,[11],inactive
same,outcome,[12],inactive
same,outcome,[13],inactive
same,Potency,[14],inactive
same,outcome,[15],inactive
same,Potency,[16],inactive
same,Potency,[17],inactive
same,Potency,[18],inactive
Cc1nc(-c2ccc(OCC(C)C)c(C#N)c2)sc1C(=O)O,Potency,[1],inactive
same,Potency,[2],0.15 µM (active)
same,Potency,[3],inactive
same,Potency,[4],inactive
same,outcome,[6],inactive
same,outcome,[19],inactive
same,Potency,[7],inactive
same,outcome,[8],inactive
same,outcome,[9],inactive
same,Potency,[10],inactive
same,outcome,[11],inactive
same,outcome,[12],inactive
same,outcome,[13],inactive
same,Potency,[14],inactive
same,outcome,[15],inactive
same,Potency,[16],inactive
same,Potency,[17],inactive
Oc1ccc2c(c1)OC[C@@H](N1CCC(O)(c3ccc(F)cc3)CC1)[C@H]2O,Potency,[1],inactive
same,Potency,[2],7.5 µM (active)
same,Potency,[3],inactive
same,Potency,[4],inactive
same,Potency,[20],33.5 µM (active)
same,outcome,[6],inactive
same,outcome,[19],inactive
same,Potency,[7],inactive
same,outcome,[8],inactive
same,outcome,[9],inactive
same,Potency,[10],inactive
same,outcome,[11],inactive
same,outcome,[12],inactive
same,outcome,[13],inactive
same,Potency,[14],inactive
same,outcome,[15],inactive
same,Potency,[16],inactive
same,Potency,[17],inactive
same,Potency,[18],inactive
COC[C@H](c1ccc(C(F)(F)F)cc1)N1CCN(C2(C)CCN(C(=O)c3c(C)ncnc3C)CC2)C[C@H]1C,Potency,[1],inactive
same,Potency,[2],inactive
same,Potency,[3],inactive
same,Potency,[4],inactive
same,Potency,[5],inactive
same,outcome,[6],inactive
same,Potency,[7],inactive
same,outcome,[8],inactive
same,outcome,[9],inactive
same,Potency,[10],inactive
same,outcome,[11],inactive
same,outcome,[13],inactive
same,Potency,[14],inactive
same,outcome,[15],inactive
same,Potency,[16],inactive
same,Potency,[17],inactive
same,Potency,[18],inactive
NCCN1CCNC1=O,Potency,[1],inactive
same,Potency,[2],inactive
same,Potency,[3],inactive
same,Potency,[4],inactive
same,Potency,[5],inactive
same,outcome,[6],inactive
same,outcome,[19],inactive
same,Potency,[7],inactive
same,outcome,[8],inactive
same,outcome,[9],inactive
same,Potency,[10],inactive
same,outcome,[11],inactive
same,outcome,[13],inactive
same,Potency,[14],inactive
same,outcome,[15],inactive
same,Potency,[16],inactive
same,Potency,[17],inactive
same,Potency,[18],inactive
C=C(C)[C@H]1CC=C(C)CC1,Potency,[1],inactive
same,Potency,[2],inactive
same,Potency,[3],inactive
same,Potency,[4],inactive
same,outcome,[6],inactive
same,outcome,[19],inactive
same,Potency,[7],inactive
same,outcome,[8],inactive
same,outcome,[9],inactive
same,Potency,[10],inactive
same,outcome,[11],inactive
same,outcome,[12],inactive
same,outcome,[13],inactive
same,Potency,[14],inactive
same,outcome,[15],inactive
same,Potency,[16],inactive
C=C(C)C(=O)OCCC(C)OC(=O)C(=C)C (stereo unspecified),Potency,[1],inactive
same,Potency,[2],inactive
same,Potency,[3],inactive
same,Potency,[4],inactive
same,Potency,[5],inactive
same,outcome,[6],inactive
same,outcome,[19],inactive
same,Potency,[7],inactive
same,outcome,[8],inactive
same,outcome,[9],inactive
same,Potency,[10],inactive
same,outcome,[11],inactive
same,outcome,[13],inactive
same,Potency,[14],inactive
same,outcome,[15],inactive
same,Potency,[16],inactive
same,Potency,[17],inactive
same,Potency,[18],inactive
NC(=S)Nc1cccc2ccccc12,activation,[2],1.78% [at 8.08 µM]
same,"activity change, negative = cytotoxicity",[3],-14.4% [at 8.08 µM]
same,"activity, negative = cytotoxicity",[4],-8.88% [at 8.08 µM]
same,"activity change, negative = cytotoxicity",[5],7.63% [at 8.08 µM]
same,"ratio activity, negative = MMP loss",[20],-26.9% [at 8.08 µM]
same,"fluorescence, relative to Rose Bengal",[6],-0.163% [at 3.72 µM]
same,"fluorescence, % of fluorescein control",[19],0.0274% [at 3.72 µM]
same,"fluorescence, % of triamterene",[7],-0.0445% [at 3.72 µM]
same,"fluorescence, % of fluorescent control",[8],-0.0728% [at 3.72 µM]
same,"fluorescence, % of fluorescein",[9],0.198% [at 3.72 µM]
same,"fluorescence, % of fluorescent control",[10],-0.0083% [at 3.72 µM]
same,activity change,[11],0.0539% [at 3.72 µM]
same,"fluorescence, % of Rose Bengal",[13],-0.172% [at 3.72 µM]
same,"fluorescence, % of fluorescent control",[14],0.0279% [at 3.72 µM]
same,"fluorescence, % of fluorescein control",[15],0.006% [at 3.72 µM]
same,"fluorescence, % of fluorescent control",[16],-0.0944% [at 3.72 µM]
same,activation,[17],-4.91% [at 6.9 µM]
same,"activity change, negative = inhibition",[18],-3.43% [at 7.04 µM]
